DAX1 inh-1 = inhibitors of DAX1 repression of SF-1 activated StAR promoter; actives 1.1% (n = 370,000); HEK293T StAR-luciferase reporter, SF-1/DAX-1 repression relief; inhibition, % at 6.8 µM;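 active means inhibition above the mean over all tested compounds plus 3 SD, cut at about 3.6% in these data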;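 further: 0% = DAX-1 cells with DMSO and 100% = cells lacking DAX-1 with DMSO; higher inhibition means more luminescence from relief of DAX-1 repression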
DAX1 inh-2 = inhibitors of human orphan nuclear receptor DAX1 (NR0B1); P51843; HEK293 Gal4-DAX1 luciferase reporter, luminescence; inhibition, % at 6.75 µM; actives 0.99% (n = 340,000);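 active means inhibition above the mean over all tested compounds plus 3 SD, cut at about 4.2% in these data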;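 further: 0% = DAX1-transfected cells with DMSO and 100% = empty-vector control cells with DMSO; inhibition shows as a rise in luminescence from relieved DAX1 repression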
Target sequence (P51843 207-470 limits assumed): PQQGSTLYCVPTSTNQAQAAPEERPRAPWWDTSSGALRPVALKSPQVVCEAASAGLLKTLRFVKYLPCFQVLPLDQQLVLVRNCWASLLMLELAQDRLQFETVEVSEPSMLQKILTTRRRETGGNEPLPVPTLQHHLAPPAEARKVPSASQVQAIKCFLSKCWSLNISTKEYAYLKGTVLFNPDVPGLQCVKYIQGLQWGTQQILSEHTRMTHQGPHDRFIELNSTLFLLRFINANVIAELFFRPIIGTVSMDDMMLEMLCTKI
ssDAF12 agonist = activators of S. stercoralis DAF-12 nuclear receptor | actives 1% (n = 370,000) | activation, % at 6.8 µM | HEK293 ssDAF-12/GRIP1 lit1-tk-luc reporter, luminescence; % of 3 µM dafachronic acid response | AID 652126;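 active means activation above the mean over all tested compounds plus 3 SD, cut at about 0.9% in these data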;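 further: 0% = DMSO-only wells and 100% = 3 µM delta7-dafachronic acid wells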
hgDAF-12 ag = hgDAF-12 agonism, primary luciferase screen; HEK293 GAL4-hgDAF12 UAS-luciferase reporter, agonist luminescence; normalized to butyrate control; actives 1.8% (n = 370,000); activation, % at 6.8 µM;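 active means activation above a cutoff set at the mean of all screened compounds plus 3 SD, cut at about 10% in these data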;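 further: 0% = DMSO wells and 100% = sodium butyrate wells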
hcDAF12 agonist = H. contortus DAF-12 activation, primary screen; activation, % at 6.8 µM; HEK293 hcDAF-12 lit1-tk-luc reporter, luminescence; 0% DMSO, 100% Δ7-dafachronic acid; actives 1.4% (n = 370,000);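 active means activation above the mean of all tested compounds plus 3 SD, cut at about 5.5% in these data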;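 further: 100% = response to 3 µM Δ7-dafachronic acid high control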
AHR activator = human AHR activation; P35869; AHR-responsive luciferase reporter cells, luminescence; activation, % at 5 µM; actives 2.5% (n = 320,000); AID 2796; in the data active means activation above about 47%;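 further: 0% = vehicle wells and 100% = reference agonist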
LXRb hcDAF ctr = activates human LXR-beta, counter-screen for hcDAF-12 agonists | 3,400 tested, under 10 active | HEK293 Gal4-LXR tk-luc reporter, luminescence, 24 h; normalized: DMSO 0%, positive control 100% | shares compounds with hcDAF12 agonist | activation, % at 6.8 µM;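 active means mean percent activation of the reporter above a cutoff set as the average over tested compounds plus their standard deviation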
hcDAF12 conf = hcDAF-12 agonism, confirmation assay. actives 61% (n = 3,400). shares compounds with hcDAF12 agonist. activation, % at 6.8 µM. HEK293 hcDAF-12 lit1-tk-luc reporter, luminescence; % of Δ7-dafachronic acid response;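 active means mean activation across triplicate tests above the threshold derived from the earlier primary screen, cut at about 5.5% in these data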;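 further: 0% = DMSO only wells and 100% = 3 µM Δ7-dafachronic acid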
Active calls of the source: *; · = not tested or not shown. Hits are enriched below; roughly 5.7% of the tested compounds scored in any of these assays.

SMILES	DAX1 inh-1	DAX1 inh-2	ssDAF12 agonist	hgDAF-12 ag	hcDAF12 agonist	AHR activator	LXRb hcDAF ctr	hcDAF12 conf
COC(=O)[C@]12C[C@H](CC(=O)NCc3ccc(C)o3)C(=O)N(Cc3ccc(Cl)cc3Cl)C1=C[C@H](COCc1ccccc1)O[C@@H]2C	-1	·	-1	4	-3	·	·	·
CCOC(=O)c1c(C)oc2c1c(CN1CCN(C(=O)OCC)CC1)c(O)c1ccccc12	2	1	1	13*	8.6*	50*	0	5
COc1cc(NC(=O)CSc2ncnc3sc4c(c23)CCCC4)c(C(=O)O)cc1OC	0	1	-1	-1	-1	3	·	·
C#CCOCCOCCOCCNc1nc(N2CCN(C(=O)[C@H](CCCCN)n3cc([C@@H](N)CC(C)C)nn3)CC2)nc(N2CCN(C(=O)[C@H](Cc3cc4ccccc4[nH]3)n3cc([C@@H](N)CC(C)C)nn3)CC2)n1	·	·	-1	4	8.1*	·	0	4
CC(O)CNC(=O)C1CCN(Cc2ccc(OCc3ccccc3)cc2)CC1 (stereo not drawn)	1	4	-1	7	0	2	·	·
Cc1c(O)ccc2c(O)c(NC(=O)c3ccc4c(c3)CCC(C)(C)O4)c(=O)oc12	0	1	-1	-1	1	0	·	·
O=C(NCCc1c[nH]c2ccccc12)c1cnccn1	0	0	3.4*	3	6.7*	21	0	4
C=CCN1C=C(C(=O)OCC)C(=O)CC1	0	·	-1	4	-1	·	·	·
Cc1ccc(Cl)c2c(N=Nc3ccccc3)c(O)[nH]c12	1	6.3*	0.9*	6	7.7*	·	1	10*
Cc1nc2ccccc2nc(C)c1=NO	4.1*	4	1.0*	12*	8.6*	26	0	4
Clc1ccc(-c2cnn3c(-c4ccncc4)ccnc23)cc1	3	4	0	13*	7.2*	72*	2	8.4*
Cc1ccc2nc(N3C(=O)C(O)=C(C(=O)c4ccc(C)o4)C3c3ccco3)sc2c1 (stereo not drawn)	4.1*	0	1	11*	8.1*	18	0	3
O=c1[nH]nc(-c2ccc(F)cc2)cc1-c1ccccc1	0	-1	-2	-3	-2	·	·	·
Cc1ccc(O)c(-c2cc(-c3ccccc3F)[nH]n2)c1	1	1	0	10	11*	27	1	9.4*
COC(=O)[C@H](CC(C)C)NC(=O)N1CCC(C)CC1	0	1	-1	-1	0	-2	·	·
O=C(Nc1cccc(/C=C/c2ccccn2)c1)c1cc(Cl)ccn1	1	0	-1	7	5	17	·	·
O=C(NCc1ccccc1)[C@@H]1CCCN1C(=O)[C@H]1CCCN1C(=O)c1cccc2ccccc12	-1	·	-1	-2	2	·	·	·
CC(C)(C)c1ccc(C(=O)NC(=S)NNC(=O)c2cccs2)cc1	3	0	1	9	21*	74*	0	1
Cc1ccc(CNc2nc3ccccc3n2C)o1	1	2	1.1*	12*	7.8*	18	1	8.3*
CN(C)CCCN(C(=O)c1sc2ccccc2c1Cl)c1nc2ccc(F)cc2s1	1	0	0	4	7.6*	31	0	8.0*
COc1ccc(N2C(=O)[C@@H]3[C@H](C2=O)[C@H]2C=CC=NN2[C@@H]3C(=O)Nc2ccc(Cl)cc2)cc1	0	·	0	-1	6.5*	18	0	1
Brc1ccccc1-c1nnc(SCc2nc3ccccc3s2)o1	3	1	2.5*	11*	12*	39	1	9.6*
COc1ccccc1NC(=O)c1ccc(COc2ccc3c(c2)CCC3)cc1	0	0	-1	1	1	3	·	·
CC(C)(C)NC(=S)N/N=C/c1cc(Br)c(O)c(Br)c1	0	2	1	1	7.4*	5	0	1
CC(C)CCCCCCCCc1cccc(O)c1C(=O)O	0	·	-1	-2	-2	·	·	·
SMILES	DAX1 inh-1	DAX1 inh-2	ssDAF12 agonist	hgDAF-12 ag	hcDAF12 agonist	AHR activator	LXRb hcDAF ctr	hcDAF12 conf
Fc1ccc(N2C(=S)SC(=Nc3ccccc3)C2=Nc2ccccc2)cc1	1	2	-1	7	4	·	·	·
COc1ccc([N+](=O)[O-])cc1C1NN=C(c2ccccc2O)S1 (stereo not drawn)	0	0	1	6	6.9*	37	0	4
O=C(OCc1nc2ccccc2s1)C1CCN(C2=NS(=O)(=O)c3ccccc32)CC1	2	2	1.4*	5	9.7*	10	1	9.6*
O=C(/C=C/c1c(F)cccc1Cl)Nc1cccnc1	1	3	1	11*	7.1*	50*	1	6.8*
COc1ccc2ccccc2c1/C=N/NC(=O)c1cccc(C)c1	0	2	-2	1	-1	18	·	·
CCOC(=O)c1cc(-c2ccc(OC(F)F)cc2)nc2nc(SC)[nH]c(=O)c12	-1	-2	-1	0	-2	11	·	·
CC(=O)c1ccc(N2Cc3ccccc3C2=NC(=O)c2cccs2)cc1	4	0	0	12*	6.6*	-3	0	4
CSc1ccccc1NC(=O)C1=COCCO1	1	0	0	1	-1	-3	·	·
CCNC(=S)Nc1ccc(OCc2nc3ccccc3s2)cc1	1	4	1.2*	10	7.8*	44	1	8.2*
Cc1cc(NC(=O)COC(=O)COc2ccc(C(=O)c3ccccc3)cc2)no1	0	0	-1	0	-1	-2	·	·
ClC1(Cl)CC1CSc1nnc(-c2ccncc2)o1 (stereo not drawn)	1	2	-1	3	0	0	·	·
O=C(Nc1ccc2c(c1)OCCO2)C(c1ccncc1)n1c(=O)c(-c2ccco2)nc2ccccc21 (stereo not drawn)	-1	·	-1	3	-1	·	·	·
Cc1oc(-c2ccc(-c3ccccc3)cc2)nc1CN(CCO)C(C)C	2	-2	1.6*	14*	7.2*	-2	2	17*
CC(C)(C)NC(=O)CSc1nc(-c2ccc(F)cc2)cs1	3	3	-1	12*	7.2*	16	1	5
c1csc(-c2ccc(N3CCOCC3)nn2)c1	3	0	0	13*	6.6*	0	1	5.8*
CCN(CC)C(=O)Cn1cc(S(=O)(=O)CC(=O)NCCc2ccccc2)c2ccccc21	-1	-1	-1	0	7.6*	2	0	1

High-throughput results from PubChem.
